# Most compounds without a hit are left out; they make up all but 1% or so of the library.
# H9c2 TAG inh: inhibitors of triacylglycerol accumulation, primary screen, cell-based, uHTS, fluorescence, H9c2. H9c2 cells, Nile Red lipid (TAG) fluorescence; cells loaded with 200 µM oleic acid. inhibition, % at 12.5 µM. hit rate 0.66% among 230,000. AID 651582, 2012;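 active = pattern-corrected inhibition of lipid staining of at least 50% with the nuclear-stain viability signal not falling by more than 50%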;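 note: 0% = DMSO wells and 100% = triacsin C control wells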
# Bfl-1 A1 inh: caspase 3/7 activation in MEF A1-2A-BIM cells, primary screen, A1 inhibitor project, cell-based, luminescence, HTS; Caspase-Glo 3/7 luminescence, 3 h; percent of clofoctol response, vehicle zero; caspase activation, % (concentration not given with the values); hit rate 0.066% among 330,000;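 active = over half of replicate activation scores above 10%, or exactly half above 10 with the replicate mean above 10; inconclusive = replicate mean below 10 yet half the replicates above 10; inactive = over half of replicates below 10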
# NPR1 activator: GC-A stimulated cGMP production enhancers – HEK293 GC-A cells, cGMP TR-FRET, EC30 ANP, primary screen; 0% at EC30 ANP, 100% saturating ANP; Atrial natriuretic peptide receptor 1 (Homo sapiens), P16066; hit rate 0.14% among 370,000; activation, % at 10 µM; in the data active = activation above about 40%
# HSV replic up: enhancers of HSV replication in host cells, fold increase, host cell viability | HSV replication augmentation in cells | maximum fold increase | hit rate 0.005% among 220,000 | AID 1956, 2009; in the data active = maximum fold increase above about 1.5; inconclusive = no clear call, values can overlap the other calls; tested in PC3 cells
# Efflux pump mplx: inhibitors of Candida efflux pumps in yeast, primary screen, S. cerevisiae, Nile Red, multiplex. S. cerevisiae Candida pump triplex. inhibition, % at 10 µM. hit rate 0.44% among 330,000;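 active = plate passing quality check with inhibition over a set limit, or well fluorescence over plate mean plus 4 SD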;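 note: Nile Red retained in pooled yeast measured as flow cytometry median fluorescence; 0% = buffer negative control and 100% = Enniatin B positive control; higher means more Nile Red kept so more efflux inhibition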
# NPR2 activator: human GC-B receptor activators, primary screen, HEK293 GC-B cells, cGMP TR-FRET, EC30 CNP. Atrial natriuretic peptide receptor 2 (Homo sapiens), P20594. 0% at EC30 CNP, 100% saturating CNP. activation, % at 10 µM. hit rate 0.11% among 370,000. AID 1920062, 2024;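 active = activation at 10 µM reaching about 35% in either raw or pattern-adjusted values, limit read from the data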
# Target sequence (P20594 whole entry, looked up): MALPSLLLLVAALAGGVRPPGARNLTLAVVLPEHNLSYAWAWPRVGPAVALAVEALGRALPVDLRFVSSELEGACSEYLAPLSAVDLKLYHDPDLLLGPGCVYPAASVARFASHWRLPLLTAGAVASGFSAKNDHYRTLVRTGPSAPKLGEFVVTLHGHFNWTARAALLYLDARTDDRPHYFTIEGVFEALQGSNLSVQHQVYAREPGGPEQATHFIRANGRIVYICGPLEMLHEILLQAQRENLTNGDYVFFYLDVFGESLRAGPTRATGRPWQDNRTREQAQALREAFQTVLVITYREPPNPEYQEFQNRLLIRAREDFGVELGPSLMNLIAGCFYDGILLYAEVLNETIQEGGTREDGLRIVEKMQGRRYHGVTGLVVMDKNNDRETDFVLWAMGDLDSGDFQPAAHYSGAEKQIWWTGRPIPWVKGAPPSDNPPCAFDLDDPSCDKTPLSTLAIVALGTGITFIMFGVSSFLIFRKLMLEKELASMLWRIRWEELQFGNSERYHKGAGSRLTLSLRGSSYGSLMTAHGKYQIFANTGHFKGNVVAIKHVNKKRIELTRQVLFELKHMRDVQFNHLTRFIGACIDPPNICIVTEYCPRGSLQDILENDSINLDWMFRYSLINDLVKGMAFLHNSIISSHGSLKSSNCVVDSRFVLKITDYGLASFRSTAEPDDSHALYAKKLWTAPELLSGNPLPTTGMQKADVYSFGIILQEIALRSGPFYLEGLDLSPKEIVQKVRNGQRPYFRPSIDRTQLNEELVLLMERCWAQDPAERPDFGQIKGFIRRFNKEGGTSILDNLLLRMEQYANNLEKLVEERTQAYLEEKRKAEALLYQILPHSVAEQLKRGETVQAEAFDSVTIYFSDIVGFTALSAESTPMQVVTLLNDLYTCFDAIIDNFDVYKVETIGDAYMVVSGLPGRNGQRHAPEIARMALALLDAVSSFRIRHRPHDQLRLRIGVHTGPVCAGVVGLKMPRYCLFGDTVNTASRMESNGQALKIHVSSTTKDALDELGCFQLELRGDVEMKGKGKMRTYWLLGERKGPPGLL
# The depositor's hits bear a star; i = inactive; u = inconclusive; x = no result shown.
SMILES,H9c2 TAG inh,Bfl-1 A1 inh,NPR1 activator,HSV replic up,Efflux pump mplx,NPR2 activator
Cc1ccc([C@@H]2[C@@H]3C(=O)N(c4ccccc4)C(=O)[C@@H]3[C@]3(C)C(=O)N(Cc4ccc(-c5ccccc5)cc4)CC(=O)N23)o1,3.1,-0.6,49.1*,x,0.0,0.3
CCCN1C(=O)c2ccccc2NC1c1ccc(Cl)c(Cl)c1 (centres undefined),x,0.4,-48.6,x,0.0,-16.8
COc1ccc(-n2nc(C#N)c(Cl)cc2=O)cc1,x,x,46.5*,i,x,0.9
Oc1c(N=Nc2ccccn2)ccc2ccccc12,70.5*,-6.8,-10.2,i,-0.1,-9.8
CCOC(=O)N1CCN(C(=O)C[C@H]2C[C@@]3(C(=O)OCC)CCCC4=C3N(CCC4)C2=O)CC1,x,x,-0.2,x,x,2.5
O=C(Nc1cccc(NC(=O)c2cccs2)c1)c1ccc([N+](=O)[O-])o1,61.4*,0.8,-0.2,i,0.0,2.7
O=C(NCCCc1ccccc1)OC1CC2CC1[C@H]1CCCCN1[C@H]2Cc1ccccc1 (some centres undefined),x,x,0.0,x,x,2.9
Cc1cc(C)cc(C(=O)OCCCN(C)C2CN(Cc3cn(Cc4cccc(F)c4)nn3)S(=O)(=O)C2)c1 (centres undefined),x,x,-0.5,x,x,-5.7
C[C@@H](CO)N(CCc1cn(Cc2ccccc2)nn1)S(=O)(=O)c1ccccc1Br,x,x,4.2,x,x,-0.1
Cc1ccc(Nc2nc(N)c([N+](=O)[O-])c(NCc3ccco3)n2)cc1,x,0.2,41.5*,i,-0.3,18.1
O=C(Nc1nccs1)C1(C(=O)C2CC2)CC(c2ccccn2)=NO1 (centres undefined),x,x,2.7,x,x,-2.0
C[C@@H]1[C@@H](O)C[C@@]2(C[C@H](O)c3cc(Cl)ccc3O2)O[C@H]1c1ccccc1Cl,x,x,-12.6,x,x,-15.0
Cc1ccccc1CN1CCCCC(NC(=O)c2ccc(F)c(F)c2)C1=O (centres undefined),x,x,-0.2,x,x,0.1
Cc1ccc(C2c3c(C)nn(-c4ccc([N+](=O)[O-])cc4)c3N=C3C(=O)Nc4ccccc4N32)cc1 (centres undefined),x,0.2,x,i,0.5*,x
COc1ccc(C(=O)CSc2nnc(-c3cccc(Cl)c3)n2Cc2ccco2)cc1,x,x,-0.2,x,x,4.2
O=C(NCCc1ccccc1)OCc1cn(-c2c(F)cccc2F)nn1,x,x,2.3,x,x,1.1
Cc1ccc(S(=O)(=O)ON2C(=O)c3ccccc3C2=O)c(C)c1,x,2.7,40.6*,i,-0.2,45.6*
Cc1ccc(CNc2nc(-c3cccnc3)nc3ccccc23)cc1,x,0.2,56.1*,x,0.1,56.9*
Cc1cc(Br)c(NC(=O)COC(=O)CSc2nnc(-c3ccc(Cl)cc3)o2)c(Br)c1,-0.1,0.7,60.1*,i,0.0,-12.4
Cc1ccc(Nc2nc(N)nc(CCl)n2)c(C)c1,80.2*,2.0,8.2,i,-0.1,4.7
COc1ccc(OC)c(C2C(C(=O)c3ccco3)=C(O)C(=O)N2Cc2cccnc2)c1 (centres undefined),-3.5,0.2,8.5,x,0.3,5.1
Cc1ccc(CSc2nnc(-c3ccccc3)n2Cc2ccco2)cc1,x,x,-27.4,x,x,-22.9
COc1ccc(NC(=O)c2cc(-c3cc(F)ccc3OC)n[nH]2)c(C)c1,23.5,x,55.4*,x,x,70.7*
O=C(O)CCCn1cc(NC(=O)COc2ccccc2[N+](=O)[O-])cn1,x,-0.8,-1.1,i,0.1,4.9
O=C1c2ccccc2C(=O)N1OS(=O)(=O)c1ccc(F)cc1,x,2.7,41.6*,x,-0.1,30.9
Cc1cccc(Nc2nc(N)nc(CCl)n2)c1C,80.0*,-0.1,-1.6,i,-0.1,-3.2
Cc1c(O)ccc(/C=N/Nc2nc(-c3cccnc3)nc3ccccc23)c1O,68.8*,-0.4,12.6,i,0.0,14.6
O=C(CCl)Nc1cccc(S(=O)(=O)NC2=NCCCCC2)c1,57.4*,0.5,-3.6,x,-0.1,2.3
Cn1c(=O)n(Cc2ccccc2)c(=O)c2c1nc(NCC1CCCO1)n2Cc1ccccc1 (centres undefined),x,0.1,48.9*,i,-0.1,56.6*
CCC(=O)N1CCC2(CC1)Oc1ccc(Cl)cc1C(=O)C21CC(c2cccnc2)=NO1 (centres undefined),-6.8,0.3,0.0,i,-0.2,5.9

# Screening results from PubChem BioAssay.
